# Test results taken from PubChem BioAssay (NCI).
# Several values for one entry are separate records, joined by “and”; a condition that tells them apart may be missing. Identical values can stand only once. This is part of a sample that, as a whole, favours compounds with a hit. Of some 83,000 tested, about 20% had one in any assay.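 48-hour exposure, single concentration, 96-well plates; percent growth endpoint where 0 means no net growth. Active: below 10.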 Activity calls are given as the source filed them.
# Test system: LOX IMVI melanoma
# Assay: NCI-60 one-dose screen, 48 h (100 = growth as untreated, 0 = no growth, -100 = all killed)
# Conditions: 10 µM unless noted
row,Structure (SMILES),growth
1,COC(=O)c1[nH]nc(OC)c1C1(C(C#N)c2nc3ccccc3s2)CCCc2ccccc21 (stereo not given),95% (inactive)
2,COc1ccc(-c2cc(-c3cccc(Cl)c3)c(C#N)c(=O)[nH]2)c(OC)c1,101% (inactive)
3,Cc1nc(-n2[nH]c(=O)ccc2=O)sc1N=Nc1ccccc1,102% (inactive)
4,COc1ccc(-c2csc(NC(=O)CN3CCN(CCO)CC3)n2)cc1NS(=O)(=O)c1cccc2c(N(C)C)cccc12,-57.9% (active)
5,COc1ccc(-c2[nH]c3ccccc3c2-c2ccc(OC)cc2)cc1,46.3% (inactive)
6,COc1ccc(/C=N\Nc2nc(SCC(C)C)nc(-c3ccc(OC)cc3)c2C#N)cc1,31.9% (inactive)
7,CN(C)C(=O)c1cc2cnc(Nc3ccc(-c4csc5c(=S)cc(N6CCOCC6)oc45)cc3)nc2n1C1CCCC1,-39.8% (active)
8,O=C(Nc1ccc2ncsc2c1)c1csc(Nc2ccc3[nH]ncc3c2)n1,45% (inactive)
9,NS(=O)(=O)c1ccc(C(=O)N=Nc2c(O)[nH]c3c(F)cccc23)cc1,98% (inactive)
10,C/C=C(\C)C(=O)N[C@H]1CC[C@]2(C)C3CC[C@@]4(C)C(CC[C@@H]4C(C)N(C)C)C3CCC2[C@H]1OC(C)=O (stereo not given in full),-78.8% (active)
11,CC(=O)N1N=C(c2ccc(Nc3nc(Nc4ccc(F)cc4)nc(Nc4ccc(Cl)cc4)n3)cc2)CC1c1ccc(N(C)C)cc1 (stereo not given),63.1% (inactive)
12,ON=C1CCCCCCCC1,95.4% (inactive) and 102% (inactive)
13,Cc1ccc(NC(=O)c2sc3nc(C)c(C(=O)c4ccccc4)cc3c2N)cc1,94.9% (inactive)
14,O=C(/C=C/c1ccc([N+](=O)[O-])cc1)c1ccccc1,61.4% (inactive)
15,COc1cc(CO)cc2cc3ccccc3nc12,100% (inactive)
16,O=C(Cc1ccc(F)cc1)c1ccccc1,102% (inactive)
17,COc1cc(-c2[nH]ncc2Nc2ccc(Cl)cc2)cc(OC)c1OC,55.8% (inactive)
18,CC1(Cc2ccccc2)CC2=C(C(=O)O1)C(c1ccccc1)NC(=O)N2 (stereo not given),95.3% (inactive)
19,C=CCN1C=CC(=O)[C@H](O[Si](C)(C)C(C)(C)C)[C@@H]1/C=C/c1ccccc1,-43.9% [100 µM] (active)
20,Cc1ccc(-c2nc3nc(-c4ccc(Cl)cc4)nc(N4CCCNCC4)c3o2)cc1,-83.2% (active)
21,CC1=C2[C@@H](CC1)[C@]1(C)O[C@@](C3CC3)(C[C@H]1OC(=O)CO)[C@H]2OC(=O)/C=C/c1ccccc1,84% (inactive)
22,CCN1CCN(C(=O)[C@]23CC[C@@H](C)[C@H](C)[C@@H]2C2=CC[C@@H]4[C@@]5(C)CCC(=O)C(C)(C)[C@@H]5CC[C@@]4(C)[C@]2(C)CC3)CC1,-85.2% (active)
23,CCCO/N=C/c1ccccn1,108% (inactive) and 98.5% (inactive)
24,CN(C)CCN1C(=O)c2c(c3c4ccccc4n4c3c3c2c2ccccc2n3C2CC(O)C(O)C4(C)O2)C1=O (stereo not given),1.87% (active)
25,CCOC(=O)c1c(-c2ccc(C)cc2)c(C#N)c(=O)n(-c2cccc(C(F)(F)F)c2)c1N,96.9% (inactive)
26,CCCCCCCCCCCCCCCC(=O)O[C@@H]1[C@@H](O)[C@@H](O)C([C@H](NC(=O)[C@@H]2C[C@@H](CCC)CN2C)[C@H](C)Cl)O[C@@H]1SC (stereo not given in full),105% (inactive)
27,O=C1/C(=C/c2cn(-c3ccccc3)nc2-c2ccccc2)SC(=S)N1c1ccc(Cl)cc1,63.3% (inactive)
28,CN(C)CCCn1c2c(c3ccc(N4CCNCC4)cc3c1=O)C(=O)c1ccccc1-2,-90% (active)
29,CCOc1ccccc1NC(=O)c1cc2ccccc2cc1O,51.1% (inactive)
30,COc1ccc(C/C(C)=C(/c2ccc(OCCN3CCCCCC3)cc2)c2ccc(OC(=O)c3ccccc3)cc2)cc1,90.7% (inactive)
